EBV LMP1 NFkB – EBV LMP1-driven NF-kappaB luciferase reporter inhibitors, primary screen, cell-based, luminescence, single point. LMP1-induced NF-kappaB luciferase reporter cells. AID 504558, 2011. hit rate 0.69% among 350,000. inhibition, % at 12.5 µM; in the data active = inhibition above about 41%; inconclusive = no clear call, values can overlap the other calls;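 also: 0% = neutral control wells and 100% = reference inhibitor control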
MITF TRPM1 HTS – activators of MITF-driven TRPM1 promoter reporter, primary screen, cell-based, SK-MEL-5, luciferase, single point. hit rate 0.75% among 300,000. SK-MEL-5 TRPM1-promoter luciferase, 24 h; % of positive control, neutral wells = 0. activation, % at 12.5 µM;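 active = mean activation of at least 80% with every replicate also reaching 80%; inconclusive = mean reaches 80% but some replicate falls short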;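 also: 0% = neutral control wells and 100% = parthenolide positive control wells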
Wnt bcat act – Wnt/beta-catenin pathway activators, primary screen, cell-based, plate reader, single point | Wnt/beta-catenin reporter cell assay, activator | activation, % at 9.35 µM | hit rate 1.2% among 300,000; in the data active = activation above about 30%, passing the limit was not always enough; inconclusive = no clear call, values can overlap the other calls;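 also: 0% = neutral control wells and 100% = positive control wells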
MITF TRPM1 inh – inhibitors of MITF-dependent TRPM1 promoter reporter, primary screen, cell-based, SK-MEL-5, single point, luciferase; SK-MEL-5 TRPM1 promoter luciferase, 24 h; inhibition, % at 12.5 µM; hit rate 0.83% among 330,000; AID 488899, 2010;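 active = mean inhibition across replicates of 60% or more, whatever share of single replicates reaches that level; inconclusive = some that reach 60%, reason not given; inactive = mean inhibition across replicates below 60%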
C2C12 statin – suppressors of statin myotoxicity in C2C12 myotubes, primary screen, cell-based, single point, plate reader. C2C12 myotubes + simvastatin, ATP luminescence, 48 h; scaled: DMSO 0, geranylgeraniol control 100. rescue of ATP level, % at 7.49 µM. hit rate 0.78% among 330,000. AID 602340, 2012;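 active = mean ATP rescue above about 67%, or every replicate alone reaching that limit, limit read from the data, passing the limit was not always enough; inconclusive = no clear call, values can overlap the other calls; inactive = mean under the limit and some replicate under it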;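 also: myotubes were challenged with 10 µM simvastatin during compound exposure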
esBAF inh – Bmi1 luciferase reporter increase in mESCs, primary screen, esBAF inhibitor project, mouse ES cells, Bmi1 luciferase knock-in, single point. 24 h; 100% = twice the neutral-well signal. reporter increase, % at 12.5 µM. hit rate 2% among 350,000. AID 602393, 2012; in the data active = activation above about 40%; inconclusive = no clear call, values can overlap the other calls;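 also: 0% = median of the plate's neutral control wells and 100% = double that signal; a rise in the Bmi1 reporter signal indicates esBAF inhibition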
* marks the source's active call; other numbers are inactive results; ? = inconclusive; . = no result shown. Hits are enriched below; roughly 4% of the tested compounds scored in any of these assays.

SMILES	EBV LMP1 NFkB	MITF TRPM1 HTS	Wnt bcat act	MITF TRPM1 inh	C2C12 statin	esBAF inh
Cc1ccc(S(=O)(=O)N(C)C[C@H]2Oc3c(NC(=O)Nc4ccccc4)cccc3C(=O)N([C@@H](C)CO)C[C@H]2C)cc1	.	.	.	.	123*	3
CCn1c(=O)c(C(=O)Nc2ccccc2C)c(O)c2ccccc21	-9	-4	.	8	2	44*
COc1ccc(N2CCN(Cc3nc(N)nc(N4CCCc5ccccc54)n3)CC2)cc1	8	-1	-2	4	-9	-8
CCN1CCN(c2ccc(S(=O)(=O)N3CCCCC3)cc2NC(=O)/C=C/c2ccc(F)cc2)CC1	2	8	-3	-4	1	9
Cc1ccc2c(C)c(C(=O)N3CCN(Cc4ccc5c(c4)OCO5)CC3)oc2c1C	-7	50	8	-51	9	79*
COc1cccc(/C=N/NC(=S)NC2CC3CCC2C3)c1OC (stereo not given)	15	.	-2	6	29	5
COc1cccc2[nH]c3ccccc3c(=O)c12	0	3	.	-3	-13	-3
CC(=O)Nc1cnc(-c2ccccc2C(C)=O)cn1	.	.	-3	.	-1	0
O=C(Nc1ccc(F)cc1)c1nc(S(=O)(=O)Cc2ccccc2)ncc1Cl	-2	-62	-7	62*	0	-7
CN(C)CCCNC(=O)C[C@@H]1CC[C@H]2[C@@H](COC[C@H](O)CN2CC2CCCC2)O1	.	.	.	.	-2	-4
COc1cc(C(=O)OCC(=O)N2CCN(S(=O)(=O)c3ccc(C)cc3C)CC2)c([N+](=O)[O-])cc1OC	4	-20	-3	22	-2	0
CC(C)Sc1nnc(NC(=O)c2ccc3c(c2)OCO3)s1	-9	88*	0	-91	8	37
CCOP(=O)(OCC)c1nc(-c2cccc3ccccc23)oc1NCCc1ccc(OC)cc1	-1	7	-6	-9	92*	-8
O=C(CNC(=O)c1ccc(F)cc1)c1ccc(Cl)cc1	-12	54	19	-52	4	53*
c1ccc2c(c1)COc1c3ncccc3nn1-2	-19	.	7	.	-2	50*
O=C(c1cc(-c2cccc(Cl)c2)on1)N1CCOCC1	-27	101*	-1	-101	-3	44*
O=C(c1ccccc1)c1c[nH]c2ccccc12	-4	5	3	-8	-14	25
S=C(Nc1ccc(Oc2ccccc2)cc1)NC1CCCC1	9	6	-1	-6	.	.
O=C(NC1CC1)C1CCN(S(=O)(=O)c2ccc(Cl)c([N+](=O)[O-])c2)CC1	-16	-77	-6	75*	-2	6
CCOc1ccc(N(CC(=O)NC2CCCC2)S(=O)(=O)c2ccccc2)cc1	1	2	1	-3	-2	0
Cc1ccc(NC(=O)N2CCC(C(=O)c3ccc(F)cc3)CC2)cc1	4	8	0	-8	-17	0
COc1ccc(-c2ccc3c(c2)O/C(=C\c2ccsc2)C3=O)cn1	-20	73	11	-59	-3	45*
COc1ccc(C2=NN(S(C)(=O)=O)C(c3cccs3)C2)cc1 (stereo not given)	-28	58	0	-58	.	.
O=C(c1ccc2c(c1)CCN2S(=O)(=O)c1ccccc1)N1CCN(c2ccc(F)cc2)CC1	7	3	-1	-3	18	5
CNC(C)C#Cc1ccc2c(=O)c3cc(C)c(C)cc3oc2c1 (stereo not given)	-2	26	9	-26	3	69*
CC(=O)Nc1c(C(=O)N2CCCCCC2)cnn1-c1ccccc1	79*	-14	-6	15	10	-1
COc1ccccc1NC(=O)c1sc2nc(C)cc(C)c2c1N	12	0	-2	-3	-1	3
O=C(NC(=S)Nc1nc2c(s1)CCCC2)c1ccccc1	-27	32	27	-30	.	.
CC(=O)Nc1nc(C)c(C(C)=O)s1	2	-6	-2	5	5	2

Compound activity as filed in PubChem BioAssay.
